From ChEMBL document CHEMBL3433997, “St. Jude Leishmania screening dataset” (2016)

Tests used:
Format in all cases: functional
[1] = molecular target: Solute carrier family 2, facilitated glucose transporter member 1 (Homo sapiens) (UniProt P11166); test: ST_JUDE_LEISH: Cytotoxicity at 2uM final concentration against transgenic Leishmania Mexicana promastigotes LmGLUT1 that are glucose transport deficient and complemented with the human glucose transporter GLUT1. Activity is measured by DNA content using SYBR green in vitro
Chain of Solute carrier family 2, facilitated glucose transporter member 1 (Homo sapiens) (P11166 whole entry): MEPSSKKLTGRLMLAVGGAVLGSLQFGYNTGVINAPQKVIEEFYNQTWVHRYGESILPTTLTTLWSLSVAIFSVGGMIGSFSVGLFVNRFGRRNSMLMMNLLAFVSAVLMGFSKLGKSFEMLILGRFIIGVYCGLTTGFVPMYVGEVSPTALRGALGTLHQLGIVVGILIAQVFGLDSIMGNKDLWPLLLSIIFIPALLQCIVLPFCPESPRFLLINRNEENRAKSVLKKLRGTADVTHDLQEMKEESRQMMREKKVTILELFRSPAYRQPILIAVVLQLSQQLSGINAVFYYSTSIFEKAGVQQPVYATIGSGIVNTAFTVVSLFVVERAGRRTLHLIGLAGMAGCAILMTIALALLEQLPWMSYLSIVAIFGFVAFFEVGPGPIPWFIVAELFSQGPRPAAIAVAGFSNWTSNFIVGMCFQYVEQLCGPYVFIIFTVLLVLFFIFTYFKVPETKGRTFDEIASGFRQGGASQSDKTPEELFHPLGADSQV

[2] = molecular target: Hexose transporter 1 (Plasmodium falciparum) (UniProt O97467); test: ST_JUDE_LEISH: Cytotoxicity at 2uM final concentration against transgenic Leishmania Mexicana promastigotes LmPfHT that are glucose transport deficient and complemented with the Plasmodium falciparum hexose transporter. Activity is measured by DNA content using SYBR green in vitro
[3] = molecular target: Glucose transporter (Leishmania mexicana) (UniProt O61059); test: ST_JUDE_LEISH: Cytotoxicity at 2uM final concentration against transgenic Leishmania Mexicana promastigotes LmGT2 that are glucose transport deficient and complemented with the L. Mexicana glucose transporter 2. Activity is measured by DNA content using SYBR green in vitro

| SMILES | inhibition [1] | inhibition [2] | inhibition [3] |
| --- | --- | --- | --- |
| CC(C)(C)c1cc(C(=O)N2CCC(c3ccccn3)CC2)n(Cc2ccccc2)n1 | 0.22% | 1.08% | -0.6% |
| COc1ccc2nccc(N3CCC(CCNCc4ccc5c(n4)NC(=O)CO5)CC3)c2c1 | 1.72% | 5.22% | -0.63% |
| CO/C(=C\C=C\c1cc2cc(Cl)c(Cl)cc2[nH]1)C(=O)NCC(C)(C)CN(C)C | -1.89% | 2.21% | 1.65% |
| CCCCCCN1CCCN(Cc2ccc(C(=O)Nc3ccc(Cl)cc3)cc2)CC1 | 12.3% | 13.8% | 12.5% |
| CCOC(=O)c1ccc(NC(=O)N(Cc2ccc(-c3ccc(CN4CCNCC4)cc3)cc2)C2CCN(Cc3ccccc3)CC2)cc1 | 3.61% | 2.86% | -1.08% |
| O=C(/C=C/c1ccc(Cl)c(Cl)c1)NCCCCCN1CCC(c2n[nH]c(-c3ccccc3)c2Br)CC1 | 1.29% | -2.38% | 0.22% |
| CN1CCN(c2ccnc3cc4ccccc4cc23)CC1 | -3.09% | -3.08% | -0.9% |
| Cc1nc2ccccc2c(O)c1-c1ccc(Cl)cc1 | 1.42% | -1.38% | -1.04% |
| CN1CCN(c2ccnc3ccc(NC(=O)Nc4ccc(-c5ccncc5)c5ccccc45)cc23)CC1 | 3.36% | 0.39% | 5.81% |
| Oc1nc(Cc2ccccc2)nc2ccc(Cl)cc12 | 2.13% | 2.54% | 4.12% |
| COc1cc(CNC[C@@H](O)[C@H](Cc2ccccc2)NC(=O)c2cc(C3CCCC3)cc(N3CCCS3(=O)=O)c2)cc(OC)c1 | 4.36% | 3.83% | 4.45% |
| COc1ccc2ncc(F)c(CCN3CC(O)C(CNCc4ccc5oc(=O)ccc5c4)C3)c2n1 (stereo unspecified) | 8.17% | 6.29% | 5.19% |
| COc1ccc(NC(=O)NC2CCN(CCCOc3cc(C)nc4ccccc34)CC2)cc1OC | 0.88% | 1.97% | -3.5% |
| CC(C)c1ccc(S(=O)(=O)N(c2ccc3c(c2)OCO3)C2CCN(Cc3ccccc3)C2)cc1 (stereo unspecified) | -0.01% | -0.17% | 0.98% |
| O=C(CCc1c[nH]cn1)Nc1ccc(-c2ccc(-c3nc4cc(F)ccc4[nH]3)cc2)cc1 | 1.4% | 1.73% | 1.81% |
| COc1cccc(Nc2c(C(N)=O)cnc3ccc(-c4ccc([S+](C)[O-])cc4)cc23)c1 (stereo unspecified) | 2.64% | 4.5% | 0.66% |

| SMILES | inhibition [1] | inhibition [2] | inhibition [3] |
| --- | --- | --- | --- |
| CCCCOc1cc2c(cc1OCC)C(C=Cc1ccc(Cl)cc1Cl)=NCC2 | 15.5% | 27.9% | 10.2% |
| CC(C)(C)c1ccc(NC(=O)c2cccc(CN3CCCN(Cc4ccc(F)cc4)CC3)c2)cc1 | 3% | 2.6% | 1.15% |
| O=C(Nc1nc(-c2ccccn2)cc2ccccc12)c1cccc(Cl)c1 | 10.1% | 9.58% | 8.17% |
| CC(CN1CCN(C)CC1)C(=O)Nc1ccc(-c2ccc(-c3nc4cc(C(F)(F)F)ccc4[nH]3)cc2)cc1 (stereo unspecified) | 6.67% | 4.86% | 2.49% |
| CC(=O)Nc1ccc(C(=O)Nc2cccc(-c3cccc(-c4nc5cccc(C)c5[nH]4)c3)c2)cn1 | 4.29% | 3.64% | 1.41% |
| CCNc1cc(C(=O)N[C@@H](Cc2ccccc2)[C@H](O)CN[C@H](C)c2ccccc2)cc(N2CCCC2=O)c1 | 4.44% | 3.88% | -0.89% |
| c1ccc(C2=NN=C(c3ccccn3)C3C4CC(C23)C2C3CC(c5ccccc53)C42)nc1 (stereo unspecified) | 5.41% | 4.38% | 1.22% |
| COc1ccc2nccc([C@@H](O)CN3CCC(NC(=O)C(c4cc5ccccc5s4)N4CCN(c5ccccc5OC)CC4)CC3)c2c1 (stereo partly specified) | 1.84% | 1.89% | 0.56% |
| CCCCCCCN1CC[C@@H](CCCc2ccnc3ccc(OCCCCN/C(N)=N/O)cc23)[C@@H](CC)C1 | 4.19% | 2.68% | 2.04% |
| COc1cccc(-c2cnc(N)c(-c3nc4ccc(C(F)(F)F)cc4[nH]3)c2)c1 | 4.93% | 5.1% | 1.42% |
| S=C(NCCN1CCOCC1)Nc1ccccc1 | -1.94% | 0.47% | 0.17% |
| Clc1ccc(-c2cc(-c3csc(NCCN4CCCCC4)n3)on2)cc1 | 6.93% | 7.19% | 5.8% |
| Cc1[nH]c(C)c(-c2cc3ccccc3o2)c(=O)c1Cl | 0.9% | 1.79% | 0.5% |
| Cc1nc(C)c(-c2ccc(Oc3ccc(OC(F)(F)F)cc3)cc2)c(O)c1I | -0.28% | 0.69% | -1.65% |
| CN1CCCN(Cc2ccc(-c3ccc(NC(=O)c4ccc(C#N)cc4)cc3)cc2)CC1 | 0.69% | -0.51% | -0.13% |
| Cc1c[nH]c2cc(/C=C/C(=O)NC3CCC(CCN4CCc5ccc(C#N)cc5CC4)CC3)ccc12 (stereo unspecified) | 2.72% | 1.75% | 2.01% |
